Source: ChEMBL document CHEMBL3988442, “University of Dundee, Small-Polar-MMV Screening Library” (2021)
In all, about 48,000 compounds went through this assay and about 13,000 (27%) showed an effect of 50% or more. This is one part of the list.

System: Wolbachia pipientis
Assay: Anti-Wolbachia Cell-Based Screen
Assay type: functional
Set-up: scale not given: in the data most compounds retested in dose-response had high values
Settings: 5 µM

SMILES | Percent Effect
CN(C)c1cc(C(=O)N2CCCC(n3cccn3)C2)ccn1 (stereo not given) | -2.177%
O=C(c1ccc(Cl)cc1)N1CCC(N2CCCNC2=O)CC1 | 102%
CN(C)c1nc2c(c(N3CCC(O)CC3)n1)CN(CC1CCOC1)CC2 (stereo not given) | 9.412%
Cc1cc(=O)c(C(=O)N2CCCCC2c2ccc(F)cc2)c[nH]1 (stereo not given) | -20.91%
CN(C)c1ccc(CC2CCN(c3cnccn3)CC2)nn1 | 90.64%
Cc1nnc(C2Cc3ccccc3CN2Cc2nc(C(C)C)no2)o1 (stereo not given) | 134.6%
CCN(Cc1noc(C)n1)C(=O)C(c1ccc(C)cc1)N(C)C (stereo not given) | -5.423%
N#CC(NC(=O)CC1CCSCC1)c1cnn(-c2ccccc2)c1 (stereo not given) | -2.178%
Cc1ccc(-c2nc(CN3CCOCS3(=O)=O)c(C)o2)cc1 | -5.038%
CO[C@H]1CN(C(=O)c2ccc(-c3cc[nH]n3)cc2)CC[C@H]1N | 5.265%
O=C(c1ccc[nH]1)N1CCC(c2nccn2Cc2ccncc2)CC1 | -7.637%
CCCS(=O)(=O)N1C[C@@H]2COC[C@]2(CN2CCOCC2)C1.O=C(O)C(F)(F)F | -7.734%
CS(=O)(=O)NCC1CCCN(C(=O)COCc2ccccc2)C1 (stereo not given) | -4.256%
CS(=O)(=O)N1CCC(c2cnc(-c3cn[nH]c3)cn2)CC1 | 122.9581%
CCN1CCN(C(=O)c2ccc3c(c2)NC(=O)CN3)[C@H]2CS(=O)(=O)C[C@H]21 | 7.083%
CC(C)Nc1nc(N2CCCC2)nc2c1CN(S(C)(=O)=O)CC2 | 105.6%
CC(C)N(CCSc1ncnc2[nH]ncc12)C(C)C | -23.68%
COc1ccc(CN2CCOC[C@H](OCCC(C)C)C2)cc1 | 0.3051%
Cc1nn(C)c2nc(N(CCN(C)C)CC3CCCO3)sc12 (stereo not given) | 2.651%
O=C(O)C(F)(F)F.O=S(=O)(NCC1OCCc2cn(CC3CCOCC3)nc21)C1CC1 (stereo not given) | -11.9%
Cl.Cl.OC(CN1CCN(Cc2ccccc2)CC1)C1CC1 (stereo not given) | 1.667%
COc1cccc(Cn2cccc(C#N)c2=O)c1 | -6.219%
CC(C)Nc1nc2c(cc1C(=O)N(C)C)CCNCC2.O=C(O)C(F)(F)F.O=C(O)C(F)(F)F | -6.085%
CCN1CCC(CC(=O)NCC(O)c2ccc3ccccc3c2)CC1 (stereo not given) | -0.749%
CCCn1nnnc1CN(c1ccc(C)cc1)C(C)C | 3.327%

SMILES | Percent Effect
CSc1ncc(Cl)c(C(=O)NC(Cc2ccccc2)C(=O)O)n1 (stereo not given) | 98.91%
Cc1nn(CC(=O)Nc2ccc(F)cc2)c(N)c1C#N | -10.06%
CC(C)c1noc(C(C)S(=O)(=O)Cc2nc(C3CC3)no2)n1 (stereo not given) | 8.57%
Clc1cccc(C(NCc2ncc[nH]2)c2ccccn2)c1 (stereo not given) | 3.902%
COc1ccccc1CNC(=O)N1CCCC(NS(C)(=O)=O)C1 (stereo not given) | 10.46%
O=C(C[S+]([O-])Cc1cccc(C(F)(F)F)c1)NC1CCCC1 (stereo not given) | -0.5467%
CCN(Cc1nc2c(cnn2C)c(=O)[nH]1)c1cccc(C)c1C | -14.78%
CC(NC(=O)NCC1(c2ccccc2)CCC1)c1nncn1C (stereo not given) | 0.9782%
Cc1cc(C)n(CC(C)NC2CCN(Cc3cccnc3)CC2)n1 (stereo not given) | -17.52%
COCCOc1ccc(CNc2nc3ccccc3o2)cn1 | 106.2%
CCc1n[nH]c(C2CN(CCc3cccs3)CCO2)n1 (stereo not given) | 2.973%
CC(C)c1ccc(O)c(C(=O)NCc2cc[nH]n2)c1 | -15.09%
CCOCC(O)CN1CCN(C(=O)c2ccnc(N(C)C)c2)CC1 (stereo not given) | -11.71%
COCC1c2c(cnn2C)CCN1Cc1ccoc1 (stereo not given) | -6.273%
Cc1cccc(CNC(=O)CC2CCN(Cc3ccccn3)CC2)n1 | 99.8%
COCCO[C@@H]1CCN(C(=O)c2ccc(C)o2)[C@@H]1Cc1cnn(C)c1 | -2.237%
O=C(NCCNc1ncccn1)C1CCN(C(=O)c2ccoc2)CC1 | 101.2%
COc1cc(C)c(C)cc1S(=O)(=O)NCC(O)c1cccn1C (stereo not given) | -4.325%
c1cn(Cc2nnc(C3CCN(c4nccs4)CC3)n2C2CC2)cn1 | 0.8881%
Cc1nn(C)c(C)c1C1CCCN1C(=O)CCNS(C)(=O)=O (stereo not given) | 101.1%
Cc1nc(CCC(N)=O)cc(C2CCCN2S(C)(=O)=O)n1 (stereo not given) | 118%
CN1CCN(C(=O)c2cccs2)Cc2ccccc21 | -12.17%
CNC(=O)CN(C)c1cncc(OCc2ccccc2)n1 | -7.002%
Cc1nc(NC(=O)OC(C)(C)C)sc1C(N)=O | 1.161%
CNC(=O)N(Cc1c(F)cccc1F)C1CCCC1 | -10.49%

SMILES | Percent Effect
CCCS(=O)(=O)N1C[C@@H]2CN(Cc3cccs3)CCO[C@@H]2C1.O=C(O)C(F)(F)F | 8.558%
Cc1cc(C)nc(NC2CCN(CCOC(C)C)CC2)n1 | 107%
COc1cc(C2(C(=O)NC3CCC4(CC3)OCCO4)CC2)ccc1C | 0.5256%
CN1CCCC[C@@H]2[C@H]1[C@@H](c1ccccc1)CCN2C(=O)c1ccccn1 | 98.54%
CCOCC1CN(S(=O)(=O)N(C)C)Cc2cnn(C)c21.O=C(O)C(F)(F)F (stereo not given) | -5.434%
CC(=O)NC(Cc1c[nH]c2cc(F)ccc12)C(=O)Nc1nonc1C (stereo not given) | -8.72%
CCN1Cc2cc(F)ccc2N(C(=O)C2CCC2)CCC1=O | 113.5%
COCC(=O)NCc1cc(=O)n2c(n1)CN(Cc1nccs1)CCC2 | 109.1%
CCN(CC)C(=O)[C@@H]1C[C@H](NC(=O)c2ccn(C(C)(C)C)c2)CN1C | -2.667%
Cn1cc(C2CCCN2C(=O)CCCOc2ccc(F)cc2F)cn1 (stereo not given) | 6.494%
CC(C)OCCN1CCC(N2CCN(C)C2=O)CC1 | 7.095%
O=C(NCCNc1ncccn1)C1CCN(C(=O)NC2CC2)CC1 | 95.19%
Cc1nnc(NCC2(c3ccc(Cl)cc3Cl)CCOCC2)c(C#N)c1C | 25.06%
Cc1noc(C2CCC3(CCN(C(=O)c4ncccn4)CC3)O2)n1 (stereo not given) | 110.9%
COc1ccccc1S(=O)(=O)N1CC(N(C)C)Cc2ccccc21 (stereo not given) | 4.709%
CC(C)CC(CCO)CNC(=O)N1CCCC1(C)C (stereo not given) | -11.2%
Cc1occc1C(=O)N1C[C@H]2CCCC(OCc3cccnc3)[C@H]2C1.O=C(O)C(F)(F)F (stereo not given in full) | -5.108%
O=C(c1cscn1)N1CCC2(CCN(Cc3nccs3)CC2)CC1 | -43.87%
CCCc1cc(N2CCC(NCC3(O)CCN(C)CC3)CC2)nc(C)n1 | -6.496%
Cc1nn(C)c(C)c1CN(Cc1cccn1-c1cccnc1)C(C)C | -3.784%
CCOCC(=O)N1CCc2c(ncnc2N2CCOCC2)C1 | -19.06%
Cc1nc2ccccc2nc1CN1CCn2nc(CCC(=O)O)cc2C1 | 11.39%
Fc1ccc(-c2noc([C@@H]3Cc4nc[nH]c4CN3)n2)cc1 | -11.77%
CC1CCN(CC(O)Cn2cnc3ccsc3c2=O)CC1 (stereo not given) | -6.513%
Cc1ccc(CC(=O)Nc2ccc(CS(C)(=O)=O)c(F)c2)cc1 | -3.383%

SMILES | Percent Effect
COc1ccc(CNC(=O)N(Cc2ccc(F)cc2F)C2CC2)cn1 | 13.46%
CC(NC(=O)NC1CCN(Cc2ccccn2)CC1)c1nncn1C (stereo not given) | 0.2394%
CC(CNC(=O)Nc1ccc(N(C)C)nc1)Cn1cccn1 (stereo not given) | 10.01%
Cc1ncc(-c2ccnc(SCCN(C)C)n2)c(-c2ccco2)n1 | 91.76%
CCCN(C(=O)c1cccnc1)c1nc2c(s1)CCc1c-2cnn1C | 53.11%
Cc1noc([C@]23COC[C@H]2CN(C(=O)N2CCCC2)C3)n1 | 106.7%
Cc1ncc(CN(C)C(=O)Nc2cccc(C(=O)N3CCOCC3)c2)s1 | -6.788%
COc1c(CNCCNC(=O)c2ccco2)c(C)nn1C | 8.194%
COCCCNC(=O)N1CCC(CNC(=O)c2cnn(C)c2)CC1 | 114%
CCC[C@H]1CN(S(=O)(=O)c2ccccc2)C[C@@H]1N | -22.4%
CCN1CC2(CCCCN2C(=O)c2ccsc2)CC1=O (stereo not given) | 92.4%
O=C(C1CCCO1)N1CCCC2(CCN(c3cccnc3)CC2)C1.O=C(O)C(F)(F)F (stereo not given) | 111.1%
CCc1noc(CN(CCC2CCCCC2)CC(N)=O)n1 | 163.4%
COCC(=O)Nc1cc(Br)cnc1OCC(F)(F)F | -8.259%
CCC(CC)CN1C[C@@H]2OCCN(Cc3cnn(C)c3)[C@@H]2C1 | -7.114%
O=S(=O)(Nc1cnc(N2CCCC2)nc1)c1ccc(C(F)(F)F)cc1 | 2.34%
COCCN1CCc2ncnc(NC3CC3)c2CC1 | 94.73%
O=C(NCCCO)c1cnc(-c2ccccc2)nc1O | -7.002%
Cc1cc(C2CCCN2C(=O)NCc2ccccn2)on1 (stereo not given) | -32.12%
O=S1(=O)C[C@@H]2[C@H](C1)N(Cc1ncc[nH]1)CCN2CCCc1ccccc1 | 97.44%
Cc1cc(C(=O)N2C[C@H](CO)C[C@H](CN3CCOCC3)C2)cnc1C | 8.759%
Cc1ccc(N2CCCC(NCc3ccncc3)C2)nn1 (stereo not given) | 1.645%
CC(C)NC(=O)c1cc2c(s1)CCN2c1ncccn1 | 92.76%
CCc1cnc(NCCS(=O)(=O)N(C)C)nc1 | -13.3%
Cc1[nH]c(=O)c(C#N)cc1C(=O)N1C[C@@H](CN2CCCC2)C[C@H](CO)C1 | 10.61%
